The list shows a part of the results. Records with an inconclusive call do not appear. Active and inactive are the calls of the source. Calls come from the whole dose curve; as a rule, active = well fitted inhibition curve with a large enough effect; inconclusive = small, poorly fitted or top-dose-only effect; inactive = flat fitted curve, though single readings scatter.

Ubiquitin carboxyl-terminal hydrolase 2 (Homo sapiens), sequence (O75604 whole entry, looked up): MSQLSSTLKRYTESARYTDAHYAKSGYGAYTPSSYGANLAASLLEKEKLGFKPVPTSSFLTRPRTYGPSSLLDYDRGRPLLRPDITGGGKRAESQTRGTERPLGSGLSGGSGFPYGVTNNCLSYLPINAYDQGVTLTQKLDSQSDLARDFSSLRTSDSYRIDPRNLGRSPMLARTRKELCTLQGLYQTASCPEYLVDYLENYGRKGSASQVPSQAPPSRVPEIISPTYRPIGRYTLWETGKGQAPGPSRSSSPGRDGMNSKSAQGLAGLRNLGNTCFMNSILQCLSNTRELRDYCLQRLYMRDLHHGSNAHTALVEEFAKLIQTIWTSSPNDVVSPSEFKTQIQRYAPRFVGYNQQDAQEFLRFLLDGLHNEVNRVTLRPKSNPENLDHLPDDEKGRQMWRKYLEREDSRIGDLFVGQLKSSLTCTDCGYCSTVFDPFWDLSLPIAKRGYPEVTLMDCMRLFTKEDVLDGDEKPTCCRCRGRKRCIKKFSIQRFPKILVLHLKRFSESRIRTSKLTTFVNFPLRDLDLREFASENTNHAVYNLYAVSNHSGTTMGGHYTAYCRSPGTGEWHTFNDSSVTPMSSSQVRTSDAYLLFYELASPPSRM

For the experiment, the target named is Ubiquitin carboxyl-terminal hydrolase 2 (Homo sapiens) (UniProt O75604). Put plainly: Confirmation Assay for Inhibitors of Ubiquitin-specific Protease USP2a Using CHOP2 as the Reporter: K633. The note with it: USP2 cleavage of DiUb K63-3IQF, fluorescence kinetic. From the text:
Homeostasis of cellular proteins is maintained through a combination of synthesis and degradation. The pathway that accounts for the majority of protein degradation is the ubiquitin-proteasomal pathway. Ubiquitin (Ub) is highly conserved in all cells and the generation of a multi-Ub chain typically targets proteins for degradation by the proteasome. However, ubiquitination is highly reversible and dynamic. Deubiquitination, the reverse process, is catalyzed through the action of enzymes referred to as isopeptidases or deubiquitinating enzymes (DUBs). This group of enzymes is collectively responsible for maintaining adequate pools of free ubiquitin and regulating the ubiquitination status of cellular proteins. The class of DUBs referred to as the ubiquitin-specific proteases (USP) family functions endoproteolytically to cleave Ub chains from a wide range of protein substrates. […] Confirmed qHTS active compounds were tested in an orthogonal USP2 assays utilizing a di-ubiquitin substrate labeled with a quencher on one ubiquitin and a fluorescent compound on the other, i.e. the substrate has internally quenched fluorescence or IQF (Lifesensors). In the presence of active USP2, the diubiquitin (DiUb) is cleaved and the fluorescence at 598 nm increases. […] Upon inhibition of USP2, the fluorescence signal from cleaved substrate increases less over time than in the absence of an inhibitor. […]
`Cc1ccc(-c2cc(C(=O)Nc3ncco3)c3ccccc3n2)cc1C`: the Potency was 3.43 µM (active).

The record behind these values is PubChem BioAssay AID652172 (National Center for Advancing Translational Sciences (NCATS), 2013).
